# Reference: PubChem BioAssay (Tox21)
# Values without a mark were called inactive. Results filed as inconclusive are left out. Entries that show only a call come without a potency. The source made the active and inactive calls. The call rests on the fitted dose curve.
# Experiments:
# [1] = target: Acetylcholinesterase (Homo sapiens) (UniProt P22303); assay: Acetylcholinesterase (AChE) small molecule antagonists: colormetric cell-based qHTS assay (AID 1347395); further: nearly all actives have a fitted effect of over 30% in size; further: potency means the concentration at half of the fitted maximal effect
# Summary of the method: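 SH-SY5Y cells; cpd 30 min 37 C; + DTNB/acetylthiocholine, 90 min 37 C; colorimetric thiocholine read; qHTS.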
# [2] = target: Acetylcholinesterase (Homo sapiens) (UniProt P22303); assay: Acetylcholinesterase (AChE) small molecule antagonists: enzyme-based qHTS assay (AID 1347397); settings: Potency: AChE enzyme activity inhibition; outcome: AChE enzyme activity inhibition; further: nearly all actives have a fitted effect of over 55% in size; further: potency means the concentration at half of the fitted maximal effect
# Summary of the method: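 Colorimetric DTNB readout of acetylthiocholine hydrolysis, 10 min at room temperature, after 30 min room-temperature exposure of 50 mU/mL recombinant human enzyme to compound; DMSO vehicle control.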
# [3] = target: Acetylcholinesterase (Homo sapiens) (UniProt P22303); assay: Acetylcholinesterase (AChE) small molecule antagonists: enzyme-based qHTS assay with human liver microsomes (AID 1347399); settings: Potency: qHTS inhibition; outcome: qHTS inhibition; further: nearly all actives have a fitted effect of over 60% in size
# Summary of the method: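 Recombinant human AChE (50 mU/mL in the enzyme mix) and human liver microsomes (0.25 mg/mL final) were preincubated with compound and NADPH (0.25 mg/mL final) for 30 min at 37 C. Acetylthiocholine/DTNB was then added; thiocholine was read colorimetrically after 10 min at room temperature.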
# [4] = target: Acetylcholinesterase (Homo sapiens) (UniProt P22303); assay: Acetylcholinesterase (AChE) small molecule antagonists: fluorescence cell-based qHTS assay (AID 1347398); settings: Potency: AChE activity; outcome: AChE activity; further: nearly all actives have a fitted effect of over 50% in size; further: potency means the concentration at half of the fitted maximal effect
# Summary of the method: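 Cellular AChE activity read as thiocholine from acetylthiocholine hydrolysis, detected by Thiolite Green fluorescence at 490/520 nm after 40 min at room temperature. Compounds were pre-incubated 30 min at 37 C on adherent SH-SY5Y cells.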
# Chain of Acetylcholinesterase (Homo sapiens) (P22303 whole entry, looked up): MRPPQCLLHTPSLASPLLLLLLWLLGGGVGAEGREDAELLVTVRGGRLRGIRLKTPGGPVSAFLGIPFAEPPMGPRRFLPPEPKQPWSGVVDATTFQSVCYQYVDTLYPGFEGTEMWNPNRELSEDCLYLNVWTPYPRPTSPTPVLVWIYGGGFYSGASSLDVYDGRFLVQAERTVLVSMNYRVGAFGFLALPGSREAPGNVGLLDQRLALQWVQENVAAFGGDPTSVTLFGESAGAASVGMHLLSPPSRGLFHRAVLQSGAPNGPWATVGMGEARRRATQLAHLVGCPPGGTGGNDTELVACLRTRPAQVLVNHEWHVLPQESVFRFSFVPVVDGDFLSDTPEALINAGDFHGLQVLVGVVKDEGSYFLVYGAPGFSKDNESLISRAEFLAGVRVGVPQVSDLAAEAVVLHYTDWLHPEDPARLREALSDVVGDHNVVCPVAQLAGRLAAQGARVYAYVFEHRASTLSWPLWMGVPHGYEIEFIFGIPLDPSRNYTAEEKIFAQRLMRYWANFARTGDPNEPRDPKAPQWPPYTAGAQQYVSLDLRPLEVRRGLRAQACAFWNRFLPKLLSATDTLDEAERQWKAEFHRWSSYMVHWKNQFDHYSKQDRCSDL
smiles,measurement,setting,value
CC(=O)NC1(c2cccc(F)c2)CCN(CC[C@@]2(c3ccc(Cl)c(Cl)c3)CN(c3ccccc3)C(=O)CO2)CC1,Potency,[1],inactive
same,Potency,[2],inactive
same,Potency,[3],inactive
COC(=O)C(c1ccccc1Cl)N1CCc2sccc2C1 (stereo not drawn),Potency,[1],inactive
same,Potency,[2],inactive
same,Potency,[3],inactive
CC(=O)Oc1cccc(C)c1,Potency,[1],inactive
same,Potency,[2],inactive
same,Potency,[3],inactive
CNc1ccc(O)cc1,Potency,[1],22.4 µM (active)
same,Potency,[4],31.7 µM (active)
Cc1nc2ccccn2c(=O)c1CCN1CCC(C(=O)c2ccc(F)cc2)CC1,Potency,[1],24.5 µM (active)
same,Potency,[4],7.76 µM (active)
COc1ccc(-c2ccc3cc(C(=O)O)ccc3c2)cc1C12CC3CC(CC(C3)C1)C2,Potency,[1],inactive
same,Potency,[4],inactive
same,Potency,[3],inactive
OC1CCCCC1c1ccccc1 (stereo not drawn),Potency,[1],inactive
same,Potency,[2],inactive
same,Potency,[3],inactive
CCCCCC=CCC=CCCCCCCCC(=O)OCC,Potency,[1],inactive
same,Potency,[2],inactive
same,Potency,[3],inactive
O=C(Nc1ccc2c(O)c(N=Nc3ccc(N=Nc4ccc(S(=O)(=O)O)cc4)cc3)c(S(=O)(=O)O)cc2c1)c1ccccc1,Potency,[1],inactive
same,Potency,[2],inactive
same,Potency,[3],inactive
NC(=O)C1(N2CCCCC2)CCN(CCCN2c3ccccc3CCc3ccc(Cl)cc32)CC1,Potency,[1],inactive
same,Potency,[4],inactive
same,Potency,[3],inactive
O=C(OC[C@H]1O[C@@H](OC(=O)c2cc(O)c(O)c(OC(=O)c3cc(O)c(O)c(O)c3)c2)[C@H](OC(=O)c2cc(O)c(O)c(OC(=O)c3cc(O)c(O)c(O)c3)c2)[C@@H](OC(=O)c2cc(O)c(O)c(OC(=O)c3cc(O)c(O)c(O)c3)c2)[C@@H]1OC(=O)c1cc(O)c(O)c(OC(=O)c2cc(O)c(O)c(O)c2)c1)c1cc(O)c(O)c(OC(=O)c2cc(O)c(O)c(O)c2)c1,"activity, negative = inhibition",[1],1.72% [at 23.6 µM]
same,"activity change, negative = inhibition",[4],-11.1% [at 23.8 µM]
same,"activity change, negative = inhibition",[3],-0.451% [at 23.6 µM]
CCCCCCCCCCCCCCOS(=O)(=O)O,Potency,[1],inactive
same,Potency,[4],inactive
same,Potency,[3],inactive
O=C(Nc1cccc2c(=O)cc(-c3nn[nH]n3)oc12)c1ccc(OCCCCc2ccccc2)cc1,Potency,[1],inactive
same,Potency,[2],27.5 µM (active)
same,Potency,[3],inactive
Cc1c(C)n(Cc2ccccc2)c2ccc(C(=O)OCCN(C)C)cc12,Potency,[1],inactive
same,Potency,[4],13.8 µM (active)
same,Potency,[3],inactive
CC(C)C(=O)OCC(C)(C)C(O)C(C)C (stereo not drawn),Potency,[1],inactive
same,Potency,[4],inactive
same,Potency,[3],inactive
CCOc1ccccc1N,Potency,[1],inactive
same,Potency,[2],inactive
same,Potency,[3],inactive
CN(C)CCCSc1ccccc1NC(=O)/C=C/c1ccccc1,Potency,[1],inactive
same,Potency,[2],inactive
same,Potency,[3],inactive
Cc1ccccc1N=C(N)N=C(N)N,Potency,[1],inactive
same,Potency,[4],inactive
Nc1c(N=Nc2ccc(-c3ccc(N=Nc4cc(S(=O)(=O)O)c5ccccc5c4N)cc3)cc2)cc(S(=O)(=O)O)c2ccccc12,Potency,[1],79.6 µM (active)
same,Potency,[4],71 µM (active)
same,Potency,[3],inactive
CCO[C@H](Cc1ccc(OCCc2ccc(OS(C)(=O)=O)cc2)cc1)C(=O)O,Potency,[1],inactive
same,Potency,[2],inactive
same,Potency,[3],inactive
O=S1(=O)CC(Cl)(Cl)C(Cl)(Cl)C1,Potency,[1],71 µM (active)
same,Potency,[4],inactive
CSc1ccc2c(c1)C(N1CCN(C)CC1)Cc1ccccc1S2 (stereo not drawn),Potency,[1],inactive
same,Potency,[2],inactive
same,Potency,[3],inactive
N#CSc1ccc(N)c([N+](=O)[O-])c1,Potency,[1],inactive
same,Potency,[2],inactive
same,Potency,[3],inactive
NC(=S)N/N=C/c1cccnc1,Potency,[1],inactive
same,Potency,[2],inactive
same,Potency,[3],inactive
CCCC(C)C(O)CC (stereo not drawn),Potency,[1],inactive
same,Potency,[2],inactive
same,Potency,[3],inactive
O=C(Nc1ccc(S(=O)(=O)N2CCOCC2)cc1)c1cc(Cl)ccc1NS(=O)(=O)c1ccc(Cl)s1,Potency,[1],inactive
same,Potency,[4],inactive
same,Potency,[3],inactive
C=CCCC(=O)O,Potency,[1],inactive
same,Potency,[4],inactive
same,Potency,[3],inactive
CCCCCCCCCOC(=O)c1ccc(O)cc1,Potency,[1],inactive
same,Potency,[4],inactive
same,Potency,[3],inactive
CCCCCCCCCCCCCC=O,"activity, negative = inhibition",[1],1.02% [at 10.5 µM]
same,"activity change, negative = inhibition",[4],1.81% [at 10.5 µM]
same,"activity change, negative = inhibition",[3],-0.486% [at 10.5 µM]
CCOc1ccc2ccccc2c1C(=O)N[C@@H]1C(=O)N2[C@@H]1SC(C)(C)[C@@H]2C(=O)O,Potency,[1],inactive
same,Potency,[4],inactive
same,Potency,[3],inactive
O=c1cc(-c2ccccc2)oc2ccc3ccccc3c12,Potency,[1],inactive
same,Potency,[4],inactive
same,Potency,[3],inactive
C#CC(O)C(CC)CCCC (stereo not drawn),Potency,[1],inactive
same,Potency,[4],inactive
same,Potency,[3],inactive
C=CC[N+]1([C@H]2C[C@H]3[C@@H]4CC[C@H]5C[C@H](OC(C)=O)[C@@H](N6CCCCC6)C[C@]5(C)[C@H]4CC[C@]3(C)[C@H]2OC(=O)CC)CCCCC1,Potency,[1],27.5 µM (active)
same,Potency,[4],13.8 µM (active)
same,Potency,[3],inactive
COC(=O)CS,Potency,[1],inactive
same,Potency,[4],inactive
same,Potency,[3],inactive
